The panel holds about 83,000 compounds, 20% with a hit somewhere; the sample as a whole holds those more often.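 Values shown are percent growth following 48 h exposure of cells in 96-well plates to a single concentration of compound; below 10 was considered active.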 Activity calls are given as the source filed them.

The test system of the first assay is HCT-116 colon. The assay is described as follows: NCI-60 one-dose screen, 48 h (100 = growth as untreated, 0 = no growth, -100 = all killed). To be noted: 10 µM unless noted.
`c1cnc2ccc3ncccc3c2c1`: the growth is 95.7% (inactive). In the case of `CC(=O)n1c2ccccc2c2ccccc21`, the growth is 102% (inactive). The same measure, in the same setting: then `CC1=CC(=O)C(C(C)=Nc2ccccc2Cl)C(=O)O1` (configuration not stated), with 100% (inactive). In the case of `COc1c(O)cc2oc3cc(O)c(CC=C(C)C)c(O)c3c(=O)c2c1C/C=C(\C)CCC=C(C)C`, the growth was -29.6% (active). With `CCOC(=O)c1ccccc1OC(=O)NNc1ccccc1`, the growth was 70.8% (inactive). The same measure, in the same setting: then `O=C(/C=C/c1cc2ccccc2[nH]c1=O)c1ccc(O)cc1`, with 12.9% (inactive); and `COc1cc(/C=C2\COc3ccc(O)cc3C2=O)cc(OC)c1`, with 0.249% (active); and `ClC1=C(Cl)C(Cl)=C(Cl)C1=C/C=C/c1ccccc1`, with -98% (active). For the compound `COc1cccc(CCC2C(=O)CCCC2=O)c1`, the growth is 114% (inactive). For `CSc1ncc2ncn(C3OC(CO)C(O)C3O)c2n1` (configuration not stated), the growth is 102% (inactive). Take `CN(C)CCCN1c2nc3ccccc3cc2Sc2cc3ccccc3nc21`: the growth is -62.8% (active). For `Cc1c(C)c(N2C(=O)C=CC2=O)c(C)c(C)c1N1C(=O)C=CC1=O`, the growth was 83% (inactive). Same read-out and setting: then `CC12CCC3C(CCC4CC(=O)/C(=C\O)CC43C)C1CCC(=O)O2` (configuration not stated), with 100% (inactive); and `CC(C)C/C(=N\NC(=O)c1ccncc1)c1cc(Cl)ccc1O`, with 0.442% (active); and `OC(Cc1cccnc1)c1ccccc1` (configuration not stated), with 107% (inactive). As to `Cn1cnc([N+](=O)[O-])c1S(=O)(=O)Oc1ccc(Cl)cc1`, the growth was -32.1% (active).

Turning to `O=C(N1CCC(CN=c2cc3n(-c4ccc(Cl)cc4)c4ccccc4nc-3cc2Nc2ccc(Cl)cc2)CC1)N1CC1`, the growth is -70.9% (active). Regarding `CN1COc2ccc3ccccc3c2C1`, the growth was 93.1% (inactive). `CCCCCCCC1(C)NC(=O)NC1=O` (configuration not stated): the growth was 103% (inactive).

In the case of `CC(O)c1nc2c(c(=O)n(C)c(=O)n2C)n1C` (configuration not stated), the growth was 90.2% (inactive).

The subject of another assay is HCC-2998 colon. Described as above. The note with it: 10 µM unless noted.
For the compound `COc1ccc2c(c1)C(=O)/C(=C/c1cccc(OCC(=O)c3ccccc3)c1)CC2`, the growth is 96.4% (inactive).

`NC(=Nc1ccccc1)SCCCCSC(N)=Nc1ccccc1`: the growth is 77.6% (inactive). In the case of `CC/C(=C\c1ccc(N(C)C)cc1)c1ccncc1`, the growth is 66.6% (inactive). Regarding `CCOC(=O)c1cc(-c2cccnc2)nc2c(Cl)cc(Cl)cc12`, the growth was 98.1% (inactive). In the case of `Clc1ccc(-n2cnc3c(Cl)ncnc32)cc1Cl`, the growth was -75% (active). The same measure, in the same setting: then `O=C(CSCC(=O)N/N=C/c1ccccc1O)N/N=C\c1ccccc1O`, with 30.1% (inactive); and `COc1ccc(C(=O)COc2cccc(/C=C3\Oc4ccc5ccccc5c4C3=O)c2)cc1`, with 60% (inactive). Same read-out and setting: then `CC(=O)NC1(C(=O)O)CCCC1`, with 138% (inactive).

Consider `CCOC(=O)C1=NN(c2ccc(Cl)cc2)C2C3N(c4ccc(Cl)cc4)N=C(C(=O)OCC)N3c3ccccc3N12` (configuration not stated), for which the growth is 97.5% (inactive). Same read-out and setting: then `CC(=O)Oc1ccc(C23c4ccccc4C2(OC(C)=O)c2cc(OC(C)=O)ccc23)cc1` (configuration not stated), with 59.2% (inactive). `COc1ccc(/C=C2\NC(=S)NC2=O)cc1`: the growth is 117% (inactive). In the case of `O=C(/C=C/c1ccccc1)CC(c1ccccc1)N1CCOCC1` (configuration not stated), the growth was 20.8% (inactive). Consider `CCn1c2ccccc2c2ccc(C(C)=O)cc21`, for which the growth was 108% (inactive). With `Cc1ccc(C=C2C(Cl)=C(Cl)C(Cl)=C2Cl)cc1`, the growth was -94.8% (active).

For `Cc1ccccc1NC(=O)c1cc2ccccc2cc1O`, the growth was 81.5% (inactive).

Consider `c1ccc(-n2nnnc2-c2cccc3ccccc23)cc1`, for which the growth is 23.5% (inactive).

For `Nc1ccccc1-c1ccc([N+](=O)[O-])cc1`, the growth is 29.8% (inactive). With `c1cnc2ccc3ncccc3c2c1`, the growth was 124% (inactive). `CC(=O)n1c2ccccc2c2ccccc21`: the growth is 96.1% (inactive).

As to `CC1=CC(=O)C(C(C)=Nc2ccccc2Cl)C(=O)O1` (configuration not stated), the growth is 119% (inactive).

In the case of `COc1c(O)cc2oc3cc(O)c(CC=C(C)C)c(O)c3c(=O)c2c1C/C=C(\C)CCC=C(C)C`, the growth was -0.115% (active). Take `CCOC(=O)c1ccccc1OC(=O)NNc1ccccc1`: the growth was 40% (inactive). For `O=C(/C=C/c1cc2ccccc2[nH]c1=O)c1ccc(O)cc1`, the growth is 93.1% (inactive). With `COc1cc(/C=C2\COc3ccc(O)cc3C2=O)cc(OC)c1`, the growth was 109% (inactive). As for `ClC1=C(Cl)C(Cl)=C(Cl)C1=C/C=C/c1ccccc1`, the growth is -93.3% (active).

As to `COc1cccc(CCC2C(=O)CCCC2=O)c1`, the growth is 115% (inactive). As for `CSc1ncc2ncn(C3OC(CO)C(O)C3O)c2n1` (configuration not stated), the growth was 124% (inactive). For the compound `CN(C)CCCN1c2nc3ccccc3cc2Sc2cc3ccccc3nc21`, the growth was -71.3% (active). Same read-out and setting: then `Cc1c(C)c(N2C(=O)C=CC2=O)c(C)c(C)c1N1C(=O)C=CC1=O`, with 97.1% (inactive). For the compound `CC12CCC3C(CCC4CC(=O)/C(=C\O)CC43C)C1CCC(=O)O2` (configuration not stated), the growth was 101% (inactive). As to `CC(C)C/C(=N\NC(=O)c1ccncc1)c1cc(Cl)ccc1O`, the growth was 28.1% (inactive). For the compound `OC(Cc1cccnc1)c1ccccc1` (configuration not stated), the growth is 107% (inactive). As to `Cn1cnc([N+](=O)[O-])c1S(=O)(=O)Oc1ccc(Cl)cc1`, the growth is 83.1% (inactive). As for `O=C(N1CCC(CN=c2cc3n(-c4ccc(Cl)cc4)c4ccccc4nc-3cc2Nc2ccc(Cl)cc2)CC1)N1CC1`, the growth was -75.9% (active). `CN1COc2ccc3ccccc3c2C1`: the growth is 93% (inactive). For the compound `CCCCCCCC1(C)NC(=O)NC1=O` (configuration not stated), the growth was 140% (inactive). Still for that read-out and setting: then `CC(O)c1nc2c(c(=O)n(C)c(=O)n2C)n1C` (configuration not stated), with 103% (inactive).

The values above are taken from PubChem BioAssay (NCI).
